Bioassay records deposited in PubChem BioAssay by National Center for Advancing Translational Sciences (NCATS).
Hits are enriched below; roughly 18% of the tested compounds scored in any of these assays.
LDHA inh – qHTS assay for inhibitors of human lactate dehydrogenase; L-lactate dehydrogenase A chain (Homo sapiens), P00338; purified LDHA, NADH/diaphorase-resazurin fluorescence; stronger effect = lower value; activity change, % (values are at about 110 or 230 µM); 0.15% of 480,000 active; AID 1347041, 2019; in the data active means activity change below about -30%; inconclusive means mostly about -25% to -30%;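 further: plate controls were DMSO wells for no effect and wells without enzyme for full effect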
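Enzyme activity of human lactate dehydrogenase 5 (2 nM; 0.06 mM NADH, 0.2 mM pyruvate, 5 min, RT) is measured via a resazurin/diaphorase fluorescence readout of residual NADH.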
Gal4-VP16 FLuc – VP16 counterscreen qHTS for inhibitors of ROR gamma transcriptional activity; Drosophila S2 Gal4-VP16 UAS-luciferase, luminescence, 20 h; Potency, µM (top dose mostly 53.6 µM), inactives show at the highest dose activity, negative = inhibition, usual class: inhibitors; 3.5% of 310,000 active; AID 2546, 2010;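 further: Gal4-VP16 expression switched on by copper sulfate through the metallothionein promoter; potency means the concentration at half of the fitted maximal effect; nearly all actives have a fitted effect of over 50% in size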
TDP1 cell CPT – qHTS for Inhibitors of human tyrosyl-DNA phosphodiesterase 1 (TDP1): qHTS in cells in presence of CPT; AID 686979, 2013; chicken DT40 Tdp1-/-;hTDP1 cells + 20 nM CPT, ATP luminescence, 48 h; 12% of 420,000 active; Potency, µM (series often up to 46.2 µM), inactives show top-dose activity change, negative = growth inhibition, hits mostly inhibitors; further: potency means the concentration at half of the fitted maximal effect; nearly all actives have a fitted effect of over 55% in size
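Chicken DT40 Tdp1-/- cells complemented with human TDP1, 400 cells/well, exposed to compounds plus 20 nM camptothecin for at least 48 h at 37 C; viability read as ATP content by CellTiter-Glo luminescence.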
RORgamma inh – qHTS for inhibitors of ROR gamma transcriptional activity. Drosophila S2 Gal4-RORgamma UAS-luciferase reporter, 20 h. Potency, µM (highest dose often 53.6 µM), for inactives: top-dose activity change, negative = inhibition, most hits filed as inhibitors. 5.4% of 310,000 active; further: potency means the concentration at half of the fitted maximal effect; nearly all actives have a fitted effect of over 60% in size
Target sequence (P51450 whole entry, looked up, the tested form may be a part): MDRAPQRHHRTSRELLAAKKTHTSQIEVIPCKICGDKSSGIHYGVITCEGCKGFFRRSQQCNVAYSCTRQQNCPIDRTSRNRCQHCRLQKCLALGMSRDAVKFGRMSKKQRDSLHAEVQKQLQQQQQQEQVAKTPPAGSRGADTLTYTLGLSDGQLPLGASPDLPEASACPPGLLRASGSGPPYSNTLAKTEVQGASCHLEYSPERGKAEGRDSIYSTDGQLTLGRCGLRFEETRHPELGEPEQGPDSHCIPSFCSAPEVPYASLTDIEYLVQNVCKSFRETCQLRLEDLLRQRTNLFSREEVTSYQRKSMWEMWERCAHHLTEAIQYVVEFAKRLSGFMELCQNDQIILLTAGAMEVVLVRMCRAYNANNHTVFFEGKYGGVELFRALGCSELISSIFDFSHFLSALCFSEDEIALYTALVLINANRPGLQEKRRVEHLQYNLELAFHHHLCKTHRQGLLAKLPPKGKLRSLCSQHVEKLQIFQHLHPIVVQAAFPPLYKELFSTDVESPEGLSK
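Stably transfected Drosophila Schneider cells are the test system, with ROR gamma fused to Gal4 and luciferase under UAS control; luminescence is read after 20 hr of 700 uM copper sulfate induction at ambient temperature.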
TDP1 cell noCPT – qHTS for Inhibitors of human tyrosyl-DNA phosphodiesterase 1 (TDP1): qHTS in cells in absence of CPT; DT40 Tdp1-/- hTDP1 cells, no CPT, ATP luminescence, 48 h; Potency, µM (titrated, usually from 46.2 µM), for inactives: at the top dose activity change, negative = growth inhibition, actives largely listed as inhibitors; 15% of 420,000 active; AID 686978, 2013; further: potency means the concentration at half of the fitted maximal effect; nearly all actives have a fitted effect of over 55% in size
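Chicken DT40 Tdp1-/- cells stably complemented with human TDP1 were seeded at 400 cells/well with DMSO in place of 20 nM camptothecin. After compound pinning, cells grew at least 48 hr at 37 °C; viability read by CellTiter-Glo luminescence.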
IL1B secr inh – qHTS for Inhibitors of Inflammasome Signaling: IL-1-beta AlphaLISA Primary Screen | THP-1 LPS/ATP IL-1B secretion, AlphaLISA, 16 h; stronger effect = lower value | activity change, % at 57.5 µM | 4.7% of 360,000 active | AID 743279, 2014; in the data active means activity change below about -50%; inconclusive means mostly about -30% to -49%
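THP-1 cells pretreated 1 hr with compounds (up to 57.5 uM final), then stimulated with LPS (250 ng/mL final) plus ATP (1.25 mM final); secreted IL-1B measured by AlphaLISA after 16 hr, decreased signal indicating inhibition.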
* marks the source's active call; other numbers are inactive results; ? = inconclusive; . = no result given; ! = a repeat was not active; [ ] = remark or other dose. Unless noted, the call rests on the fitted dose curve; in most records, active means well fitted curve in the direction sought with a large enough effect; inconclusive means small, poorly fitted or top-dose-only effect, or another doubt; inactive means no such curve, though single readings can be large; an effect the other way counts as inactive or inconclusive. Unless noted, on the % scale 0 is the no-effect control and ±100 the full control effect.

SMILES	LDHA inh	Gal4-VP16 FLuc	TDP1 cell CPT	RORgamma inh	TDP1 cell noCPT	IL1B secr inh
CC12CC(NC(=O)N1c1cccc(C(=O)Nc3ncn[nH]3)c1)c1ccccc1O2 (stereo unspecified)	-2	-1%	1%	0%	-3%	-68*
COc1ccc(-c2ccc(CN3C(CC(C)C)C(=O)N(Cc4cn(CCC5OCCCO5)nn4)CCS3(=O)=O)cc2)cc1OC (stereo unspecified)	-6	.	13µM*	.	?	1
COc1cccc(NC(=O)CN(Cc2ccccc2)S(=O)(=O)c2ccc3nc(C)sc3c2)c1	3	.	?	.	26µM*	.
O=C(COc1c(I)cc(Cl)c2cccnc12)NC12CC3CC(CC(C3)C1)C2	4	.	.	.	.	.
CC(=O)c1ccc(OCc2ccccc2)cc1	3	.	.	.	.	.
CCOC(=O)N1CCC(NC(=O)c2cc(C(=O)Nc3cccc(C(F)(F)F)c3)ccc2CO)CC1	-7	?	5.2µM*	?	3.3µM*	23
Cc1cc(/C=C2\C(=O)NN(c3ccccc3)C2=O)c(C)n1-c1ccccc1O	-2	-15%	?	-5%	15µM*	0
COc1ccc(OC)c(Nc2cc(C(=O)NCCCN3CCOCC3)c3ccccc3n2)c1	3	-8%	?	-13%	23µM*	-63*
COc1ccc(-c2coc3cc(OCC(=O)Nc4ccccc4Cl)ccc3c2=O)cc1	-4	.	.	.	.	.
Cc1nn(-c2ccccc2)cc1/C=N/NC(=O)c1cccs1	-13	?	?	?	?	-22
CCCCCCC(C)NC(=O)N1CCN(c2ncc(C(F)(F)F)cc2Cl)CC1 (stereo unspecified)	2	.	.	.	.	.
CCCCNC(=O)NNC(=O)COc1cc(C)cc(C)c1	-2	-2%	-3%	6%	2%	7
O=C(COC(=O)c1n[nH]c2ccccc12)NC(=O)NC12CC3CC(CC(C3)C1)C2	-1	-27%	13µM*	-14%	9.2µM*	28
COc1ccc2c(=O)c(-c3ccccc3C)c(C)oc2c1	-5	-9%	?	10%	13µM*	-23
CCc1ccccc1NC(=O)c1cc(S(=O)(=O)N2CCc3ccccc32)ccc1F	-2	.	16µM*	.	10µM*	.
COc1cccc(CNc2ccc(S(N)(=O)=O)cc2)c1OC	4	25%	-21%	31%	-23%	16
COc1ccc(NC(=O)CSc2n[nH]c(-c3ccccn3)n2)cc1	11	?	16µM*	16µM*	23µM*	150
COc1ccc(S(=O)(=O)Nc2nc3ccccc3nc2NCc2ccccc2OC)cc1	-5	.	.	.	.	.
CC(=O)C1=C(O)C(=CC=Cc2ccccc2)OC1=O	8	.	?	.	16µM*	-2
CSc1ccc(S(=O)(=O)N2c3ccccc3CC2C)cc1 (stereo unspecified)	-8	-17%	?	42%[1.91 µM]	21µM*	28
O=C(CSCc1ccncc1)N(Cc1ccsc1)C1CC1	1	.	.	.	.	.
CCOc1ccc(NC(=O)c2ccc(C)cc2)c2cccnc12	14	.	.	.	.	.
O=C(COn1nnc2ccc(C(F)(F)F)cc21)Nc1nnc(-c2ccccc2)o1	-1	4.5µM*	?	7.1µM*	?	11
CCOC(=O)C1=CCC(c2ccccc2C)N(S(=O)(=O)c2ccc(C)cc2)C1 (stereo unspecified)	-1	.	10µM*	.	15µM*	52
N#Cc1ccc(OS(=O)(=O)c2ccc(-c3ccon3)s2)cc1	-1	?	12µM*	?	?	?
COc1ccccc1-c1cc(C(=O)Nc2cc(C)n(Cc3ccc(Cl)cc3)n2)no1	-2	-22%	?	9%	-17%	5
Cc1ccccc1NC(=O)c1cccc(S(=O)(=O)N2CCCCC2)c1	-2	11%	-4%	36%	-29%	-1
